The supplement of paper PMC10849652
Of roughly 8,800 targets only a part is listed; those with a hit were picked by preference. About 0.5% of all pairs of compound and target were hits.

Compound: Cn1cc(-c2ccc3c(c2)CCN3C(=O)Cc2cccc(C(F)(F)F)c2)c2c(N)ncnc21
Assay: log2 fold change, soluble protein after heating vs DMSO (PISA); higher = thermal stabilisation; K562 lysate, 10 uM; active = over 0.2 and 3.5 SD of the protein, either way, in both replicates (recomputed)
Outline: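 Log-two fold change in thermal stability relative to solvent controls is reported from duplicates. For each sample, crude K562 extract from dounce-homogenised pellets in PBS pH 7.4 with 1 mM MgCl2, at 1 mg/mL protein, was treated with 10 μM compound for 30 min. Aliquots heated for 3 min across 48°C-58°C were pooled, brought to 0.5% NP-40 at 4°C and cleared at 21,000xg for 90 min. The supernatant was quantified by TMTpro 16plex LC-MS/MS with channel sums equalised.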

Chain of UniProt Q9BTX1 (Q9BTX1 whole entry, looked up): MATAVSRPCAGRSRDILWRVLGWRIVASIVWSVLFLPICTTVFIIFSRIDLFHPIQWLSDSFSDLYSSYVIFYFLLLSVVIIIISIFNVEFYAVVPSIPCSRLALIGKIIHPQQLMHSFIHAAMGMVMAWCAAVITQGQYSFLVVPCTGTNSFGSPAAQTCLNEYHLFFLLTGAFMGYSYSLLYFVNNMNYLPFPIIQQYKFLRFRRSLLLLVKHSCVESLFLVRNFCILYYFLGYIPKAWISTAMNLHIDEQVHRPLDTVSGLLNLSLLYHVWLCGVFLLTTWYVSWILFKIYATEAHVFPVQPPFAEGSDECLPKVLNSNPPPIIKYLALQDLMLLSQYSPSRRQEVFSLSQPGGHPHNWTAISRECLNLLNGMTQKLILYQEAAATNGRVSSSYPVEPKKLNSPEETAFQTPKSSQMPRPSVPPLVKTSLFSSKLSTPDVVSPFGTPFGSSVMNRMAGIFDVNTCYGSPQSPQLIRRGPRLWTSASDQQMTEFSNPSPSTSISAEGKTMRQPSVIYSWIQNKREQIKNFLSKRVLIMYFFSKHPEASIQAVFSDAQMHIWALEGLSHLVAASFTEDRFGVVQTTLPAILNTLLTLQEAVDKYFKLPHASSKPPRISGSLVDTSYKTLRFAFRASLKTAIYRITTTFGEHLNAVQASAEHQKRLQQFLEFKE
Chain of UniProt Q969R2 (Q969R2 whole entry, looked up): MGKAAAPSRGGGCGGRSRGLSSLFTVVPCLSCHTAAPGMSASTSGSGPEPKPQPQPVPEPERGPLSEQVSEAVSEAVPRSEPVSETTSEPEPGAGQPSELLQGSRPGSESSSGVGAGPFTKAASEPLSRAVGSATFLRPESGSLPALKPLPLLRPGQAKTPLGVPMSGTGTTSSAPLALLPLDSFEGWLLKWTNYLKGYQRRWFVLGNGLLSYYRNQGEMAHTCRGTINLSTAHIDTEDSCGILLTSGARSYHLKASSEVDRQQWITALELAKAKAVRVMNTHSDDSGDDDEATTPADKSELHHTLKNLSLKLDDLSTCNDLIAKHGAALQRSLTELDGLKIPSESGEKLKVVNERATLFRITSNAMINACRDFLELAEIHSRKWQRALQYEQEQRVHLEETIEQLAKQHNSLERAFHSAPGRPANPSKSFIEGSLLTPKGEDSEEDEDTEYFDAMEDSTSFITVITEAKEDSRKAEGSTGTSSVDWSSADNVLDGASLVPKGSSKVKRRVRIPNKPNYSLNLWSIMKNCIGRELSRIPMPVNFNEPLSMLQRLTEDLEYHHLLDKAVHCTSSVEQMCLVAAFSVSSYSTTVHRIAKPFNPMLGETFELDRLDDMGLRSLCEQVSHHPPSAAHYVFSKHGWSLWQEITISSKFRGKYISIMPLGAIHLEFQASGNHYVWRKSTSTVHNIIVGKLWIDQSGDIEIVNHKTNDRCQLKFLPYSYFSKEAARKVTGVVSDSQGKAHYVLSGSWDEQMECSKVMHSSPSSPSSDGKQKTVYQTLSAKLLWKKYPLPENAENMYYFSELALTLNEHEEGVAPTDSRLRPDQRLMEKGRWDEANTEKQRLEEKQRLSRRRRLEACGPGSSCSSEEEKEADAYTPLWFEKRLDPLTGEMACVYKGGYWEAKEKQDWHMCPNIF
Chain of UniProt Q92621 (Q92621 whole entry, looked up): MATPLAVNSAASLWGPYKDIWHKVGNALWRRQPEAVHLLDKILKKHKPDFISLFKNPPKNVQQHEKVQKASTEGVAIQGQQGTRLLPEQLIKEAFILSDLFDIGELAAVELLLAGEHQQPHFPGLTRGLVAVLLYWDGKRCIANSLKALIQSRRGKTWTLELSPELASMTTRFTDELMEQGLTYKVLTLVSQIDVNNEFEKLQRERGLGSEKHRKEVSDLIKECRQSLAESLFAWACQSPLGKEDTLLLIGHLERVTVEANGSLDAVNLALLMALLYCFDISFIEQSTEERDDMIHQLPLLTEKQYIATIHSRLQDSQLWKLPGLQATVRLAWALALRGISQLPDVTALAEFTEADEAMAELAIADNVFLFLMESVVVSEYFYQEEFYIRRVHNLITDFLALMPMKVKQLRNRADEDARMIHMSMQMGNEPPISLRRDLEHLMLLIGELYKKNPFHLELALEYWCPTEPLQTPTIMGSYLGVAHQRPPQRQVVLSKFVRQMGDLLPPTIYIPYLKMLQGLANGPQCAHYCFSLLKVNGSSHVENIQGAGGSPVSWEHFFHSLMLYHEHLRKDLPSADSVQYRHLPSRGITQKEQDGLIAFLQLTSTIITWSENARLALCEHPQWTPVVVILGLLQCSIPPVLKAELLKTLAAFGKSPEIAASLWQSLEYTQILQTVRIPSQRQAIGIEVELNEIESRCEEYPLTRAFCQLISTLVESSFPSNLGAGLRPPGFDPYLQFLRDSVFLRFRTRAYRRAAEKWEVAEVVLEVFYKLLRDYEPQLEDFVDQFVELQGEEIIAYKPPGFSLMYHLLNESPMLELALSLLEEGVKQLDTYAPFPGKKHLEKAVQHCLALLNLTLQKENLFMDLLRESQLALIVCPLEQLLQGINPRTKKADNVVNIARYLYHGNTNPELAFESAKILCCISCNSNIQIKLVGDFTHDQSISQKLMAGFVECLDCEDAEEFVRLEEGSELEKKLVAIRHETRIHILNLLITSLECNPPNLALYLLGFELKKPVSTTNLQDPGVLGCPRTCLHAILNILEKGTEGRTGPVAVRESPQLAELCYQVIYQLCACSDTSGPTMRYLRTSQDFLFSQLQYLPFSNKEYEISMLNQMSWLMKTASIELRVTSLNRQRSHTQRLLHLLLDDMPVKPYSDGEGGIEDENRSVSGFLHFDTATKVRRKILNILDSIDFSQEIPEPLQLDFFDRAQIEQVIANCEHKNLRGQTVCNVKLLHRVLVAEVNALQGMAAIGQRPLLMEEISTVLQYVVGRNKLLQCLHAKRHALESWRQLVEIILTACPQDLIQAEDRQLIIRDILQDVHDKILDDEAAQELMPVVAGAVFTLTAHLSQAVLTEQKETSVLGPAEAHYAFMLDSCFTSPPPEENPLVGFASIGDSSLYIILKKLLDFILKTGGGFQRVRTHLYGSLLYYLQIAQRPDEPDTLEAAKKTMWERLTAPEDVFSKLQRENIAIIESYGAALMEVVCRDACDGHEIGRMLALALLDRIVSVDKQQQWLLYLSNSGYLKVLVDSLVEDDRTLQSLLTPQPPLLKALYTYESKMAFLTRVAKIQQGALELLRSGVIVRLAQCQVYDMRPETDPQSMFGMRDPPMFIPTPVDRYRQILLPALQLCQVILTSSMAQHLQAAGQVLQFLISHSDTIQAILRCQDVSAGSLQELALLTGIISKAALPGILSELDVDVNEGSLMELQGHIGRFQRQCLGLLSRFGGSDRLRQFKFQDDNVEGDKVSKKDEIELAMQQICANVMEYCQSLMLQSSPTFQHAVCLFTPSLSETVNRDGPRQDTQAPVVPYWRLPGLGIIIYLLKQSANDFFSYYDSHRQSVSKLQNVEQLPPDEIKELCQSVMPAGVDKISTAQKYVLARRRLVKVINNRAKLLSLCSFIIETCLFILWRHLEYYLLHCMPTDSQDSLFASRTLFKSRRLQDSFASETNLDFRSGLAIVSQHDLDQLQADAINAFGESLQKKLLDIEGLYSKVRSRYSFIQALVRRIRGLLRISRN
Chain of UniProt O43913 (O43913 whole entry, looked up): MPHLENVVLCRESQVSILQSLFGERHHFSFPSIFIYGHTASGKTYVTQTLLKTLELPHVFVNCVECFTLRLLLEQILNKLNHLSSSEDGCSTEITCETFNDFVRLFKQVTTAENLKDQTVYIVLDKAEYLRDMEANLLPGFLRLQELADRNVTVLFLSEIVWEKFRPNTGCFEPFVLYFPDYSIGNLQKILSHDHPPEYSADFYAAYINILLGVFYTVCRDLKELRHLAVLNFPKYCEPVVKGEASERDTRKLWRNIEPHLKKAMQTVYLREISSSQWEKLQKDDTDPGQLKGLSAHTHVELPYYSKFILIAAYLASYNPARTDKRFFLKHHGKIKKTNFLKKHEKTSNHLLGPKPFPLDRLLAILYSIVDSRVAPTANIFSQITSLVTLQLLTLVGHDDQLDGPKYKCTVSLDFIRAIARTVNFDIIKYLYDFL
Chain of UniProt P28331 (P28331 whole entry, looked up): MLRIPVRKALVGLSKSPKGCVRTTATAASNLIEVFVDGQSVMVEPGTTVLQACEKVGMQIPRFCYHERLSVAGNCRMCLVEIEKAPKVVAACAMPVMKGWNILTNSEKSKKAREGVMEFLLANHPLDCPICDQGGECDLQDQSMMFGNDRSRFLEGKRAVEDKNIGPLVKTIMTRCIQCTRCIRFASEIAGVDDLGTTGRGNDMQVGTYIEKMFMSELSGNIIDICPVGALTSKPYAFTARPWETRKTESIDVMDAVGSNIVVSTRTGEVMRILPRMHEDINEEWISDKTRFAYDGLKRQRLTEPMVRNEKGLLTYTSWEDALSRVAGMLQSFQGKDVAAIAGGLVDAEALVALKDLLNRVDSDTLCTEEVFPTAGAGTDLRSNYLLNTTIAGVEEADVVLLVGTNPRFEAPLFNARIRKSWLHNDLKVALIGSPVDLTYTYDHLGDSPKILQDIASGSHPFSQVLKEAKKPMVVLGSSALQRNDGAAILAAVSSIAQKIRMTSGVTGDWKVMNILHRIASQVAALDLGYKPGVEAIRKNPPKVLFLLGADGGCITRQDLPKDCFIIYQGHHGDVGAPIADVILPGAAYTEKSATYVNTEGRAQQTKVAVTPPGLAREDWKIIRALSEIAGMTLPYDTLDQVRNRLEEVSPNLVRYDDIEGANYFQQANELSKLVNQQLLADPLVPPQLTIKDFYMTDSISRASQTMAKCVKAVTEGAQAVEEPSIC

log2 fold change, inactive:
OGFOD2 (UniProt Q6N063) 0.048
MTA2 (UniProt O94776) 0.046
NDC1 (UniProt Q9BTX1) 0.052
OLA1 (UniProt Q9NTK5) 0.018
OCRL (UniProt Q01968) 0.053
NCAPG2 (UniProt Q86XI2) -0.015
NUP133 (UniProt Q8WUM0) 0.056
NCKAP1L (UniProt P55160) 0.005
MRPL53 (UniProt Q96EL3) 0.06
MRPS12 (UniProt O15235) -0.007
NDUFS1 isoform 2 (UniProt P28331) 0.009
NCOR2 (UniProt C9J0Q5) -0.015
NUP205 (UniProt Q92621) 0.04
MTOR (UniProt P42345) 0.039
NF1 (UniProt P21359) 0.024
ORC5 (UniProt O43913) 0.098
OSBP2 (UniProt Q969R2) -0.002
PANK2 (UniProt Q9BZ23) -0.032
MYCBP2 (UniProt O75592) 0.015
NPTN (UniProt Q9Y639) -0.009
NNT (UniProt Q13423) 0.002
OAT (UniProt P04181) -0.012
MTHFD1, A0A384N5Y3 0.032
NIPBL (UniProt Q6KC79) 0.091
